In assay [1] the target is Sphingosine kinase 1 (Homo sapiens) (UniProt Q9NYA1). To be noted: at 1 µM.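 Note: mean SPHK1 inhibition value reported from the GSK PKIS kinase panel screen.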
The target in assay [2] is T1, Sphingosine kinase 2 (Homo sapiens) (UniProt Q9NRA0).
T1 sequence (whole entry): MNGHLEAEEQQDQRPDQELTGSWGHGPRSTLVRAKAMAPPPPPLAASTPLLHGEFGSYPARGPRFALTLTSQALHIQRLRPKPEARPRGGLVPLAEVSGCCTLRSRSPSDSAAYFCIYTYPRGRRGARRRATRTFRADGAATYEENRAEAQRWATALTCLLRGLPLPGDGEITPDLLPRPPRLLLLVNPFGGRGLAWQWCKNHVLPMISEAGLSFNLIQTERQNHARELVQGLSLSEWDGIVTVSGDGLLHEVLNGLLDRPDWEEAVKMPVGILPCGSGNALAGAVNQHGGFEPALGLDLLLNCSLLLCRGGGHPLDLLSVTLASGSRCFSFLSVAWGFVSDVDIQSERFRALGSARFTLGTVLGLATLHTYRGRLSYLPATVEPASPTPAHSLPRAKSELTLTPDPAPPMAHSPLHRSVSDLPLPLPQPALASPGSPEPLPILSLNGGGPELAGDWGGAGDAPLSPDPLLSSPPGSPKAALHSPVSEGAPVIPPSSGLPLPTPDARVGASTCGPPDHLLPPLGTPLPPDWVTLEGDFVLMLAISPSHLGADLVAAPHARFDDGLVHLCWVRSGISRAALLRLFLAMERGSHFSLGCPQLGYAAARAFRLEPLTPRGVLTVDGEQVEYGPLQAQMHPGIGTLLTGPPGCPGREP
To be noted: at 0.1 µM.

The target of assay [3] is T1, Sphingosine kinase 2 (Homo sapiens). To be noted: at 1 µM.
Assay [4] concerns the target Casein kinase II subunit alpha (Homo sapiens) (UniProt P68400). To be noted: at 0.1 µM.
The target is the same in assay [5]. The conditions noted are these: at 1 µM.
Assay [6] concerns the target T2, Inhibitor of nuclear factor kappa-B kinase subunit alpha (Homo sapiens) (UniProt O15111).
T2 sequence (whole entry): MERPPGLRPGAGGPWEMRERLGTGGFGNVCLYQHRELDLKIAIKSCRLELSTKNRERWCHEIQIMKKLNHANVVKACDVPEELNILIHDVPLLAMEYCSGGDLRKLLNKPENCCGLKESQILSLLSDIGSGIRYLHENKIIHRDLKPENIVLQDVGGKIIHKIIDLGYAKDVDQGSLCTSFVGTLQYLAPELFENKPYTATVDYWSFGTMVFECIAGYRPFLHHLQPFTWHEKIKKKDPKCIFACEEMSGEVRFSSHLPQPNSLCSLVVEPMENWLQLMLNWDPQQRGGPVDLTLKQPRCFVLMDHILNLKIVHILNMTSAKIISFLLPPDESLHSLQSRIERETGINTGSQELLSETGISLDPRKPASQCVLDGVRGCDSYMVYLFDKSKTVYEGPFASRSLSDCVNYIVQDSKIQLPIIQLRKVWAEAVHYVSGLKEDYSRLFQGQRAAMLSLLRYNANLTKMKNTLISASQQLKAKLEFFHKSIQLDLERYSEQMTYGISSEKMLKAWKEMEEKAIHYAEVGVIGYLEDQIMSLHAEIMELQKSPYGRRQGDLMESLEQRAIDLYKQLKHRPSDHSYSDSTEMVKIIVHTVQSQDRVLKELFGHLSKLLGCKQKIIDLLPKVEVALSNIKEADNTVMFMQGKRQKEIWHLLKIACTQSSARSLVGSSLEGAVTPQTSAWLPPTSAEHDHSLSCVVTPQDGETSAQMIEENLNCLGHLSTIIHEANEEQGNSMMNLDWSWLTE
To be noted: at 0.1 µM.

The target of assay [7] is T2, Inhibitor of nuclear factor kappa-B kinase subunit alpha (Homo sapiens). The conditions noted are these: at 1 µM.
The target of assay [8] is T3, Inhibitor of nuclear factor kappa-B kinase subunit beta (Homo sapiens) (UniProt O14920).
T3 sequence (whole entry): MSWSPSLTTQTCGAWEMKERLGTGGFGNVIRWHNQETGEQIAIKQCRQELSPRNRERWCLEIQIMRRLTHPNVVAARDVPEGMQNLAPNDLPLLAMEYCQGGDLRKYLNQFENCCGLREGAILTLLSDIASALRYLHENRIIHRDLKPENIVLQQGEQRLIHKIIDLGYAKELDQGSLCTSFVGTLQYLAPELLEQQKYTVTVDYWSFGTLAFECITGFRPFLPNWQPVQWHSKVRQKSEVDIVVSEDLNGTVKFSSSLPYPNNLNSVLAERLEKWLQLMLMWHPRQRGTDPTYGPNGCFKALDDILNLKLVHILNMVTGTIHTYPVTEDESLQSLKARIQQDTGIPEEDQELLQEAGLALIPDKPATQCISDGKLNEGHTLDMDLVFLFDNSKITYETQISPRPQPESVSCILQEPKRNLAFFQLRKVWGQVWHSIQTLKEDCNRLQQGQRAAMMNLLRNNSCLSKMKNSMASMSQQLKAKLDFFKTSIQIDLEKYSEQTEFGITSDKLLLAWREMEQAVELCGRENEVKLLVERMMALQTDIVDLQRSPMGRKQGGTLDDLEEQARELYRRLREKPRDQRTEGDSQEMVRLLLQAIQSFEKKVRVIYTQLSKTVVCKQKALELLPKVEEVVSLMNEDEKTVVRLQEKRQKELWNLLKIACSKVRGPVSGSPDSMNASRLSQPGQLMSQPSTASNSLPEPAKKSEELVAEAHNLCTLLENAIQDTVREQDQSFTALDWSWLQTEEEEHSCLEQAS
The conditions noted are these: at 0.1 µM.

For assay [9], the target named is T3, Inhibitor of nuclear factor kappa-B kinase subunit beta (Homo sapiens). The conditions noted are these: at 1 µM.
The target in assay [10] is T4, Inhibitor of nuclear factor kappa-B kinase subunit epsilon (Homo sapiens) (UniProt Q14164).
T4 sequence (whole entry): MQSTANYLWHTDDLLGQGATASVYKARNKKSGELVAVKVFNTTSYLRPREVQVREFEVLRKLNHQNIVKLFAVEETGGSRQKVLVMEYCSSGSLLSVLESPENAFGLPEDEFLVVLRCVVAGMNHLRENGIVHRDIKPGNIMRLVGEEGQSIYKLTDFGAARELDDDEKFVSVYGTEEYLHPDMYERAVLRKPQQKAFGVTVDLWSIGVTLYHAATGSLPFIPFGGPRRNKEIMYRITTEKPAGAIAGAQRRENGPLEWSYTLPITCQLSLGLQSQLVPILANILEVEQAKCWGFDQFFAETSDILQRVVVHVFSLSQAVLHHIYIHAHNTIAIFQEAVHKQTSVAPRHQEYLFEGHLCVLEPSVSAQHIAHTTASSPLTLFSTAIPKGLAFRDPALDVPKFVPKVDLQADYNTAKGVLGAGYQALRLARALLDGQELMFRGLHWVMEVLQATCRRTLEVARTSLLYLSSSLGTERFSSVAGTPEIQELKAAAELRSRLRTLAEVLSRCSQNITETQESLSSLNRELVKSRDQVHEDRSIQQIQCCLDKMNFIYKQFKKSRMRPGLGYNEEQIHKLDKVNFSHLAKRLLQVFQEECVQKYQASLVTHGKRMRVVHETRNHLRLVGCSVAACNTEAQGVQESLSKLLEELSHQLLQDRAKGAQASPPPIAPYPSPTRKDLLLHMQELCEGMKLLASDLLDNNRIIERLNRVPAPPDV
To be noted: at 0.1 µM.

The target of assay [11] is T4, Inhibitor of nuclear factor kappa-B kinase subunit epsilon (Homo sapiens). The conditions noted are these: at 1 µM.
In assay [12] the target is T5, Serine/threonine-protein kinase Nek1 (Homo sapiens) (UniProt Q96PY6).
T5 sequence (whole entry): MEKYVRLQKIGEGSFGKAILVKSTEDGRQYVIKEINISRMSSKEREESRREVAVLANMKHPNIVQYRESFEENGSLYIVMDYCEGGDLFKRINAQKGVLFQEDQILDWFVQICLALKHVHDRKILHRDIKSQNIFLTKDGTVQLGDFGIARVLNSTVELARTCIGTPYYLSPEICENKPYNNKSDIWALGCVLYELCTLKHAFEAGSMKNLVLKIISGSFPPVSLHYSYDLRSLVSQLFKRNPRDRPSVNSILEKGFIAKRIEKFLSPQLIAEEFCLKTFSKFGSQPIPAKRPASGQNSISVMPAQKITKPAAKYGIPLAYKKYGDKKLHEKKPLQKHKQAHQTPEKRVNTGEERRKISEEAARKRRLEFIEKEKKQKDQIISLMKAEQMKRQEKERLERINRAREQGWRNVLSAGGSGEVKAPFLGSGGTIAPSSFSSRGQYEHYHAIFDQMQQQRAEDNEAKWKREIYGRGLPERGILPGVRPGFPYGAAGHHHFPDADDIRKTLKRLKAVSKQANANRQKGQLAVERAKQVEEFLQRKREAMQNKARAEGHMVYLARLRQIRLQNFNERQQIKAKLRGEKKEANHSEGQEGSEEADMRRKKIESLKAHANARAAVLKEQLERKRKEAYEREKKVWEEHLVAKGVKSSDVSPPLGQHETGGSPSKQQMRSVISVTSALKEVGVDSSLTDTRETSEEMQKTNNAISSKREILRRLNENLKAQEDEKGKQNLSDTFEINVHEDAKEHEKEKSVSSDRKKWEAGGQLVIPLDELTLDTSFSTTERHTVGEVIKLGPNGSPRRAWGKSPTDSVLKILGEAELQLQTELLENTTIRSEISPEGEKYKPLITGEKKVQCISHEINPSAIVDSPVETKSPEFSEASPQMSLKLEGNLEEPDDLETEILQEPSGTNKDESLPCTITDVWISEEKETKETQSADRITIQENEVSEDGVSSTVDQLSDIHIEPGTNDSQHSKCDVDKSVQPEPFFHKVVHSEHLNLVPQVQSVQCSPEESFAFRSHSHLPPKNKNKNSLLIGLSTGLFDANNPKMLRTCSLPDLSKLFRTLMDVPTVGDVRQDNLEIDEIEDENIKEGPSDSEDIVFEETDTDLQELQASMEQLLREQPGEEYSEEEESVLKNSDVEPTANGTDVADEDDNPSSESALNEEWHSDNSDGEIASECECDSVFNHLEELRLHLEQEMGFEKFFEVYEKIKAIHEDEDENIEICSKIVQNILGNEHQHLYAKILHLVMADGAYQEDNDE
The conditions noted are these: at 0.1 µM.

The target of assay [13] is T5, Serine/threonine-protein kinase Nek1 (Homo sapiens). To be noted: at 1 µM.
Assay [14] addresses T6, Serine/threonine-protein kinase Nek2 (Homo sapiens) (UniProt P51955).
T6 sequence (whole entry): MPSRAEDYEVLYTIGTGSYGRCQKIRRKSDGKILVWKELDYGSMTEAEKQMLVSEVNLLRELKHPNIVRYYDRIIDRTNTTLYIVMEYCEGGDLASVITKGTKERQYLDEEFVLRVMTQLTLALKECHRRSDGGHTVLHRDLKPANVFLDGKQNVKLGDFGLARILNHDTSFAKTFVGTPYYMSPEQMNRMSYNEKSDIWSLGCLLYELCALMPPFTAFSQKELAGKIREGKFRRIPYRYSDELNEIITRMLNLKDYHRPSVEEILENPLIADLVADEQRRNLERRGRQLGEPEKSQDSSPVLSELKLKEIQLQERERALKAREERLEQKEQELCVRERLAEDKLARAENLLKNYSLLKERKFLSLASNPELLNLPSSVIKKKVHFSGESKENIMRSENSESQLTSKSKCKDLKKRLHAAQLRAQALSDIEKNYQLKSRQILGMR
The conditions noted are these: at 0.1 µM.

Assay [15] has as its target T6, Serine/threonine-protein kinase Nek2 (Homo sapiens). The conditions noted are these: at 1 µM.
In assay [16] the target is Serine/threonine-protein kinase Nek6 (Homo sapiens) (UniProt Q9HC98). The conditions noted are these: at 0.1 µM.
The target is the same in assay [17]. The conditions noted are these: at 1 µM.
The target in assay [18] is Serine/threonine-protein kinase Nek7 (Homo sapiens) (UniProt Q8TDX7). The conditions noted are these: at 0.1 µM.
The target is the same in assay [19]. The conditions noted are these: at 1 µM.
Assay [20] addresses T7, Serine/threonine-protein kinase Nek9 (Homo sapiens) (UniProt Q8TD19).
T7 sequence (whole entry): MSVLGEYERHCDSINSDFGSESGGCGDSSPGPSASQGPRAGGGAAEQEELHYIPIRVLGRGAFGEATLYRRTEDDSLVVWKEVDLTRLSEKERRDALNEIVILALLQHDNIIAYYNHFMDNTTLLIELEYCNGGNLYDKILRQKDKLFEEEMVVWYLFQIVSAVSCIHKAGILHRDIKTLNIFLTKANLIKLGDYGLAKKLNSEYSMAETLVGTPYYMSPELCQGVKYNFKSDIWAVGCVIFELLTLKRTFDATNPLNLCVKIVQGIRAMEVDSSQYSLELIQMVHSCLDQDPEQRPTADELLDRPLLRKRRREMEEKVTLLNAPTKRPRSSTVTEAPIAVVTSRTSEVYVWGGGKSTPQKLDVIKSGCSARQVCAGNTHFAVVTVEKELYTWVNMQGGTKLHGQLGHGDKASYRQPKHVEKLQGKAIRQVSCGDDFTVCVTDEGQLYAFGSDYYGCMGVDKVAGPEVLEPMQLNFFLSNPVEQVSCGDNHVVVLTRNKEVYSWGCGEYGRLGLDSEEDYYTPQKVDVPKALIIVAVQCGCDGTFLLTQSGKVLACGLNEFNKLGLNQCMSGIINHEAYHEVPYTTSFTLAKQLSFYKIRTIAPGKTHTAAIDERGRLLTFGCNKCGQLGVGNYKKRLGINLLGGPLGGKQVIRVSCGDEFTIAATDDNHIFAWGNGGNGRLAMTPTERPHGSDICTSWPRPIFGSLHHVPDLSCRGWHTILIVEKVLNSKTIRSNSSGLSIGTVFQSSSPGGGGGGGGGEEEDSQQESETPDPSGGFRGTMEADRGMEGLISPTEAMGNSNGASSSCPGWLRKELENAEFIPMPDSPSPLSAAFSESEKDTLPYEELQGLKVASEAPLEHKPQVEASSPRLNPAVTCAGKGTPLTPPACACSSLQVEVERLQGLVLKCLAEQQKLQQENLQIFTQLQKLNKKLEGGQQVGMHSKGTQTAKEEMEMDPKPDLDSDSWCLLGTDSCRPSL
To be noted: at 0.1 µM.

Serine/threonine-protein kinase Nek6 (Homo sapiens), sequence (Q9HC98 whole entry): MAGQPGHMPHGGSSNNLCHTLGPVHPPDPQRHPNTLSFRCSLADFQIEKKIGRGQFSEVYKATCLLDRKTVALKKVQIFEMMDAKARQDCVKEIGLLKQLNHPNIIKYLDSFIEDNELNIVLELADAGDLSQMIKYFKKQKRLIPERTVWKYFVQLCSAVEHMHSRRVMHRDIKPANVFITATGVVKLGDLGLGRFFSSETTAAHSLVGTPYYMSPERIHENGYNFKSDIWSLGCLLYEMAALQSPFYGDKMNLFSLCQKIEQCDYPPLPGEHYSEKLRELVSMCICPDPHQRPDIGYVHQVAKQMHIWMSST
Serine/threonine-protein kinase Nek7 (Homo sapiens), sequence (Q8TDX7 whole entry, looked up): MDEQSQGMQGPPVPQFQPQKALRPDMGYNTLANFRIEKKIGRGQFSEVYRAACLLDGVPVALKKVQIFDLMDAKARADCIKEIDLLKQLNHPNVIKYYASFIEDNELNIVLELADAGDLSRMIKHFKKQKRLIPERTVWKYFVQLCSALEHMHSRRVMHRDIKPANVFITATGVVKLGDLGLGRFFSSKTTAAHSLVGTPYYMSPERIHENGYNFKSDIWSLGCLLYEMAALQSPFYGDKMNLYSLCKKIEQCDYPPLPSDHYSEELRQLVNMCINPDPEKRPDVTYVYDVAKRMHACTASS
Casein kinase II subunit alpha (Homo sapiens), sequence (P68400 whole entry, looked up): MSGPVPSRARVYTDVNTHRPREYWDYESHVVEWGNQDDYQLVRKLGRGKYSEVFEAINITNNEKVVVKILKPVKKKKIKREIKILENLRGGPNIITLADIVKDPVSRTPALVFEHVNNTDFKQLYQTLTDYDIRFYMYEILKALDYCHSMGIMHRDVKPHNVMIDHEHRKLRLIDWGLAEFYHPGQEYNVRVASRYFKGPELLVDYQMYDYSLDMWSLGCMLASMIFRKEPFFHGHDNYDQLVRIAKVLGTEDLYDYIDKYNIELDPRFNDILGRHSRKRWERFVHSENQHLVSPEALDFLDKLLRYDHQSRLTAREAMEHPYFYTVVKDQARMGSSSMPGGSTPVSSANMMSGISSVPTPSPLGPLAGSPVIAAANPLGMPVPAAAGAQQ
Sphingosine kinase 1 (Homo sapiens), sequence (Q9NYA1 whole entry): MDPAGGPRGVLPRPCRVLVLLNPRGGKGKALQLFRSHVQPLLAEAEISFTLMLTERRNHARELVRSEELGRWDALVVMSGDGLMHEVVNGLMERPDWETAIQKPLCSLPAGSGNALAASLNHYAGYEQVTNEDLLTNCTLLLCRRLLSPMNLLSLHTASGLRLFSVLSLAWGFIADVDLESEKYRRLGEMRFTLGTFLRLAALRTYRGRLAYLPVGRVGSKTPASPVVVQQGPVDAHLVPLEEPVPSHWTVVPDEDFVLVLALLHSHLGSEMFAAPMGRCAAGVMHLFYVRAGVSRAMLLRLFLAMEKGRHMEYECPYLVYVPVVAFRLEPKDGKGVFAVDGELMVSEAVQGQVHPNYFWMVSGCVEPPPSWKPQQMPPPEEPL

Broadly, the inhibition is the change of the read-out against control, counted positive when it falls. Regarding `COc1ccc(-c2nn3ncccc3c2-c2ccnc(Nc3ccc4c(c3)OCCO4)n2)cc1`, the inhibition in [1] is -0.22%; in assay [2] it was -0.07%; in assay [3], 0.39%; in assay [4] it was 7.89%; in [5], 3.92%; in [6] it was 6.88%. The inhibition is 1.71% in assay [7]; 3.03% in assay [8]; 1.7% in [9]; 1.54% in [10]; -0.27% in assay [11]; 0.11% in assay [12]. In addition, the inhibition in [13] was 2.9%; in assay [14], -0.55%; in assay [15] it was 3.9%; in assay [16], -0.41%; in assay [17], 0.26%; in assay [18], 2.18%. Moreover, the inhibition in assay [19] was 1.38%; in assay [20], 6.4%.
